Screens as filed in PubChem BioAssay.
KCNQ2 enhance: KCNQ2 (rat) channel potentiation; O88943; CHO-K1 KCNQ2, FluxOR thallium flux fluorescence; active compounds read high; 310,000 compounds, 0.54% hits; B-score at 10 µM;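 active = fluorescence ratio B-score at least 3 SD of library B-scores, with initial fluorescence B-score within 3 of them, cut at about 5.3 in these data; same plate scores as AID 2156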;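 also: B-score of peak minus minimum over baseline fluorescence ratio after K+ and Tl+ stimulus; positive B-score means potentiation of KCNQ2 with more thallium influx and brighter signal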
KCNQ2 inh: inhibitors of rat KCNQ2 potassium channel. CHO-K1 KCNQ2, FluxOR thallium flux, 20 min; active compounds read low. 310,000 compounds, 1.1% hits. O88943. B-score at 10 µM;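 active = fluorescence ratio B-score at most minus 3 library SDs, with starting brightness B-score within 2 library SDs, cut at about -5.5 in these data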
Kir21 confirm: confirmation of mouse Kir2.1 potassium channel inhibitors. shares compounds with KCNQ2 enhance. Kir2.1-expressing cells, FluxOR thallium flux fluorescence; active compounds read low. Tl flux remaining, % of negative control (active compounds read low), % at 10 µM. 2,300 compounds, 41% hits. AID 2032;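 active = Primary-screen hit whose thallium flux fell at least 3 control SD below untreated wells in both duplicates, with normal baseline fluorescence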;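 also: 0% = blank wells without stimulus and 100% = stimulated no-compound controls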
Target sequence (P35561 whole entry, looked up): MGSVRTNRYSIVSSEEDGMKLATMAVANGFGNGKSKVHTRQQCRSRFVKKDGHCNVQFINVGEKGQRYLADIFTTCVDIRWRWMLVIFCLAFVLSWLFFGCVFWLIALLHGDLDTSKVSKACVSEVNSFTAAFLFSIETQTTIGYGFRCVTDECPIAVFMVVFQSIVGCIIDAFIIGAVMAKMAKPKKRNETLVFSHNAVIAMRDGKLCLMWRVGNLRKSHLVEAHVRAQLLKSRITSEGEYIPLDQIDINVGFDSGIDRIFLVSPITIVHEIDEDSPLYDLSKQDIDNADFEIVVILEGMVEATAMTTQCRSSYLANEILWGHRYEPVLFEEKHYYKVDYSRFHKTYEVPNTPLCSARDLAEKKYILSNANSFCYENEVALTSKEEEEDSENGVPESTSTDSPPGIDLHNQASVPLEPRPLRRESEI
HEK293 ctr: alters thallium flux in parental HEK293 cells, Kir2.1 counter-screen; shares compounds with KCNQ2 enhance; FluxOR thallium flux fluorescence; 0% = unstimulated blank wells; FluxOR signal as % of negative control (100 = no effect), % at 10 µM; 2,300 compounds, 19% hits; AID 2105;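 active = dye signal at least 3 control SD above or below untreated wells in both duplicates, raw fluorescence within 3, either direction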;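 also: percent is based on the flux ratio of peak minus minimum fluorescence over baseline F0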
CHO-K1 ctr: alters thallium flux in parental CHO-K1 cells, KCNQ2 counter-screen. FluxOR thallium flux fluorescence; zero = vehicle mean+3SD, 100% = vehicle-minus-blank window. shares compounds with KCNQ2 enhance. AID 2282. activity increase over 3SD of controls, % at 10 µM. 1,200 compounds, 43% hits;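 active = signal rise of at least 3 SD above the untreated control mean, in both duplicate wells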;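 also: counter screen of KCNQ2 potentiator hits so any rise reflects channel-independent effects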
KCNQ1 pot spec: human KCNQ1 counter-target activity of KCNQ2 potentiators. CHO KCNQ1 stable, FluxOR thallium flux fluorescence; beyond 3SD, as % of vehicle-control signal. AID 2283. activation over 3SD threshold, % at 10 µM. 1,200 compounds, 28% hits. shares compounds with KCNQ2 enhance;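 active = fluorescence ratio rise of at least 3 SD of vehicle wells above their mean, in both replicate wells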;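 also: 0% = vehicle mean plus 3 SD and 100% = vehicle minus unstimulated blank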
KCNQ2 pot conf: rat KCNQ2 channel potentiator confirmation; AID 2287; 1,200 compounds, 68% hits; shares compounds with KCNQ2 enhance; CHO-KCNQ2 cells, FluxOR thallium flux fluorescence; potentiation, less the hit threshold, % at 10 µM;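 active = fluorescence ratio rising 3 SD or more over the vehicle control mean in both replicates, plus primary screen hit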;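 also: peak minus minimum thallium fluorescence divided by baseline after K/Tl stimulus; 0% = vehicle mean plus 3 SD and 100% = vehicle minus unstimulated blank difference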
Kir2-1 sel: tests whether KCNQ2 potentiators also affect mouse Kir2.1. shares compounds with KCNQ2 enhance. HEK293 Kir2.1, FluxOR thallium flux fluorescence. activity over 3SD threshold, % at 10 µM. 1,200 compounds, 2% hits. AID 2345;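 active = fluorescence ratio rise of at least 3 SD above the vehicle-control mean, seen in both replicates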;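 also: 0% = vehicle mean plus 3 SD and 100% = vehicle minus no-stimulus blank window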
KCNQ2 W236L MoA: rat KCNQ2 W236L mutant potentiation by KCNQ2 potentiators | shares compounds with KCNQ2 enhance | CHO KCNQ2-W236L, automated patch clamp current | current increase over 3SD of negative controls (%), active compounds read high, % at 25 µM | 940 compounds, 10% hits | AID 2558;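 active = current increase at least 3 SD of the untreated controls above them in both duplicate recordings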
Numbers without * were called inactive; i = inactive; nt = not tested or not shown. The list is not random: actives were taken first. Their share in the collection is about 1.6%.

SMILES | KCNQ2 enhance | KCNQ2 inh | Kir21 confirm | HEK293 ctr | others
O=C(COc1ccc(/C=N/NC(=O)C(=O)N2CCCCC2)cc1)Nc1ccccc1Cl | nt | i | nt | nt
CCc1cc(SC#N)cc(C)c1N | nt | i | nt | nt
Cc1ccc2nc(NCc3ccccc3)[nH]c2c1 | nt | i | 22.5%* | i
Cc1ccc(S(=O)(=O)Nc2c(O)ccc3ccccc23)cc1 | 2.44 | i | nt | nt
Cc1ccc(C)c(NC(=O)CSc2nc(=O)n(CCN3CCOCC3)c3c2CCCC3)c1 | nt | i | nt | nt
Cc1n(N)c2ccccc2[n+]1CC(=O)c1ccccc1 | nt | i | nt | nt
CCOC(=O)C1CCCN(C(=O)c2cc(Nc3ccc(OC)c(OC)c3)nc3ccccc23)C1 (configuration not stated) | nt | i | nt | nt
O=C(NC(=S)Nc1ccc(N2CCCCC2)c(Cl)c1)c1cccs1 | 6.56* | i | i | i | CHO-K1 ctr=9.4*;KCNQ1 pot spec=11.0*;KCNQ2 pot conf=1.0*;Kir2-1 sel=-26.4;KCNQ2 W236L MoA=i
S=C1NC2=C(CCC/C2=C\c2ccccc2)C(c2ccccc2)N1 (configuration not stated) | 0.15 | i | nt | nt
CCCCN1C(=O)C(=Nc2cccc3cnccc23)c2ccccc21 | nt | i | 36.5%* | i
Cc1nc(N2CCN(C)CC2)c2c(C)c(C(=O)Nc3ccc(C)c(F)c3)sc2n1 | nt | i | 64.5%* | i
CCOc1cc(-c2nc(C)c(C(C)=O)n2O)ccc1OCC(=O)Nc1ccccc1 | nt | i | nt | nt
COc1ccccc1C(=O)NCCC(=O)Nc1ccc(OC(F)(F)F)cc1 | 0.07 | i | nt | nt
O=C(NCc1ccco1)c1ccc(Cn2c(=O)c3ccccc3n(Cc3cccc(F)c3)c2=O)cc1 | nt | i | nt | nt
Cc1ccc(C)c(N(CC(=O)Nc2ccccc2C(=O)NCc2ccco2)S(=O)(=O)c2ccccc2)c1 | nt | i | nt | nt
COc1ccc(C(=O)NC(=S)Nc2ccc(S(N)(=O)=O)cc2)cc1 | 1.6 | i | nt | nt
COc1ccc(CNCC(O)(c2ccccc2)c2ccc(F)cc2)cc1 (configuration not stated) | nt | i | 41.5%* | i
CN1CCN(Cc2c(O)ccc3occ(C(=O)c4ccccc4)c23)CC1 | 1.55 | i | nt | nt
CCOC(=O)c1c(NC(=O)C(NCCN(C)C)c2ccccc2)sc2c1CCCC2 (configuration not stated) | nt | i | 41.5%* | i
Nc1nc(SCC(=O)Nc2ccccc2Sc2ccc(Cl)cc2)n[nH]1 | 6.21* | i | i | i | CHO-K1 ctr=23.1*;KCNQ1 pot spec=-17.7;KCNQ2 pot conf=9.1*;Kir2-1 sel=-53.2;KCNQ2 W236L MoA=i
COc1ccc(COC(=O)c2cccc(S(=O)(=O)N3CCCC3)c2)cc1F | nt | i | nt | nt
O=C(COc1cccc(Br)c1)N/N=C1\CCCc2ccccc21 | nt | i | nt | nt
CCn1cc(CCC(=O)NC(C)c2ccccc2)c2ccccc21 (configuration not stated) | 0.65 | i | i | i
NC1=NC[C@H](Cc2ccc(O)cc2)N1CCCCC1CCCCC1 | 0.01 | i | nt | nt
Cc1ccc(NC(=O)NCCCc2ccccc2)cc1 | 6.27* | i | i | i | CHO-K1 ctr=5.9*;KCNQ1 pot spec=71.4*;KCNQ2 pot conf=-2.7;Kir2-1 sel=-35.9;KCNQ2 W236L MoA=i
SMILES | KCNQ2 enhance | KCNQ2 inh | Kir21 confirm | HEK293 ctr | others
Cc1cc(Cl)ccc1NC(=O)CSc1nnc(-c2ccncc2)n1Cc1ccco1 | 1.61 | i | nt | nt
O=C(Nc1ccccc1C(=O)NCc1cccnc1)c1ccc(Cl)cc1Cl | nt | i | nt | nt
O=C(NNC(=O)c1ccc(S(=O)(=O)N2CCOCC2)cc1)c1ccccc1 | 3.34 | i | nt | nt
COc1cc(NC(=O)CSc2ncnc3sc4c(c23)CCC(C)C4)c(C(=O)O)cc1OC (configuration not stated) | 19.2* | i | i | 417.0%* | CHO-K1 ctr=-7.2;KCNQ1 pot spec=35.6*;KCNQ2 pot conf=94.5*;Kir2-1 sel=-4.8;KCNQ2 W236L MoA=i
COc1cccc(C(=O)NNC(=O)C(=O)Nc2cccc3ccccc23)c1 | 12.8* | i | i | i | CHO-K1 ctr=-10.0;KCNQ1 pot spec=8.8*;KCNQ2 pot conf=-11.6;Kir2-1 sel=-26.8
COCCNC(=O)C/C(C)=N/NC(=O)C(=O)NC1CCCCC1 | nt | i | nt | nt
Cc1cccc(-c2cc(C(=O)Nc3ccc4c(c3)OCCO4)c3ccccc3n2)c1 | nt | i | nt | nt
CCn1ncc(Cl)c1C(=O)NC(=S)Nc1ccccc1Br | 7.09* | i | i | 231.5%* | CHO-K1 ctr=12.1*;KCNQ1 pot spec=54.9*;KCNQ2 pot conf=53.2*;Kir2-1 sel=-14.2;KCNQ2 W236L MoA=i
CN(C[C@H](Cc1ccccc1)N(C[C@@H](CC1CCCCC1)N(CCc1ccccc1)N=O)N=O)N=O | nt | i | nt | nt
COc1cc(C)c(S(=O)(=O)NOCc2ccccc2)c(C)c1C | nt | i | i | i
CN(C)c1ccc(/C=C/c2ccc3ccccc3[n+]2C)cc1 | nt | i | i | i
CCCc1ccc(C(C)NC(=S)NC2CCCCC2)cc1 (configuration not stated) | 22.5* | i | i | i | CHO-K1 ctr=-14.6;KCNQ1 pot spec=0.9*;KCNQ2 pot conf=39.2*;Kir2-1 sel=-33.2;KCNQ2 W236L MoA=i
COc1cc2c(cc1OC)CN(C(=O)c1oc3ccccc3c1C)CC2 | nt | i | nt | nt
COc1cc(/C=N/NC(=O)c2ccccn2)ccc1OC(=O)c1cccs1 | 0.12 | i | nt | nt
CCCCC(=O)Nc1ccc(C(=O)N2CCC(C(=O)OCC)CC2)cc1 | 0.11 | i | nt | nt
Cc1ccc(NC(=O)NCC2CC2(Cl)Cl)cc1 (configuration not stated) | 10.2* | i | i | i | CHO-K1 ctr=21.8*;KCNQ1 pot spec=-20.9;KCNQ2 pot conf=-1.2;Kir2-1 sel=-30.9;KCNQ2 W236L MoA=i
Cc1nnc(SCC(=O)c2ccc(C(C)C)cc2)s1 | 0.08 | i | nt | nt
CN1CCc2c(n(CC(O)CN(CCO)CCO)c3ccccc23)C1=O (configuration not stated) | 0.46 | i | nt | nt
